Bioassay records deposited in PubChem by Sanford-Burnham Center for Chemical Genomics.
Hits are enriched below; roughly 28% of the tested compounds scored in any of these assays.
Mac1 fbg enh – enhancers of human CD11b/CD18 binding to fibrinogen | 0.07% of 93,000 active | AID 1499 | activation, % at 10 µM | P05107+P11215 | K562 CD11b/CD18 adhesion to fibrinogen, ATPlite luminescence;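 active = 10 µM primary screen giving 50% or more activity, confirmed by 40% or more on retest at that dose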
CD11b adhes inh – blocks human CD11b/CD18 adhesion to fibrinogen | K562 CD11b/CD18 adhesion to fibrinogen, ATPlite luminescence; Mn2+ added to activate the integrin | inhibition, % at 10 µM | 0.54% of 93,000 active;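 active = primary inhibition of 50% or more at 10 µM, then 40% or more on retest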
CYP2C19 inh – blocks human cytochrome P450 2C19; P33261; CYP2C19 Supersomes, luciferin-H EGE luminescence, 30 min; inhibition, % at 5 µM; 21% of 96,000 active; AID 778;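 active = CYP2C19 inhibition above a set limit at 5 µM in the primary screen, cut at about 50% in these data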;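 also: plate controls were negative control wells for no effect and 2.5 mM tranylcypromine positive control for full effect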
CYP2C19 activ – increases human CYP2C19 enzyme activity. AID 1025. 96,000 tested, under 10 active. recombinant CYP2C19, luciferin-H EGE luminescence; hits give high values; 0 = fully inhibited enzyme, 1 = untreated enzyme. activation factor at 5 µM. P33261;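 active = activation factor of at least 2 at 5 µM in the primary screen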;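 also: 0 = wells with 2.5 mM tranylcypromine and 1 = vehicle-only wells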
CYP2C9 inh – inhibitors of human CYP2C9; 20% of 96,000 active; AID 777; inhibition, % at 5 µM; CYP2C9 Supersomes, luciferin-H conversion, luminescence; P11712;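 active = blocking of liver enzyme CYP2C9 beyond about 50% at 5 µM, limit read from the data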
Target sequence (P11712 whole entry, looked up): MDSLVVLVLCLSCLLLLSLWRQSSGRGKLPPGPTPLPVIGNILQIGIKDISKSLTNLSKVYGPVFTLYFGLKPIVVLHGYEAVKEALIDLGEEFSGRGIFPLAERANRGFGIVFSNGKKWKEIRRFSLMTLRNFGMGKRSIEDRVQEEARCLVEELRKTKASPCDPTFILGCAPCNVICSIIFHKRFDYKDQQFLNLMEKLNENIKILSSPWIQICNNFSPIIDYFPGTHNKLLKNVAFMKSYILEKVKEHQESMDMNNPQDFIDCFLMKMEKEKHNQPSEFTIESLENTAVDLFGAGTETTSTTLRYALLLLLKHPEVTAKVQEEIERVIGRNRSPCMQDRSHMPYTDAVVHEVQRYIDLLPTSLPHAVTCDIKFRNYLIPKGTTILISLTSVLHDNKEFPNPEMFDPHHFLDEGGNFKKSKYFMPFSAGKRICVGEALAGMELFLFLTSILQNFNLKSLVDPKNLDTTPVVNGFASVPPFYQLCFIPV
CYP2C9 activ – activators of human CYP2C9; P11712; activation factor at 5 µM; recombinant CYP2C9, luciferin-H conversion, luminescence; hits give high values; factor 1 = untreated enzyme, 0 = blocked; 1.4% of 96,000 active;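 active = activation factor of 2 or more for CYP2C9 at a 5 µM dose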;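 also: 0 = sulfaphenazole-blocked wells and 1 = vehicle-only wells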
Numbers without * were called inactive; . = no result given.

SMILES	Mac1 fbg enh	CD11b adhes inh	CYP2C19 inh	CYP2C19 activ	CYP2C9 inh	CYP2C9 activ
O=C(Nc1ccccc1C(=O)O)c1ccc(NC(=O)c2ccc(Br)o2)cc1	3	26	23	0.8	78*	0.2
O=[N+]([O-])c1ccc(CSc2nnc(-c3cnccn3)o2)cc1	-4	-10	90*	0.1	31	0.7
COc1cc(SC)ccc1C(=O)NCCOc1ccc(C)c(C)c1	-2	55	.	.	.	.
CCOC(=O)c1ccc(N2CSC3=C(C#N)C(c4cccs4)CC(=O)N3C2)cc1 (stereo not drawn)	3	-9	90*	0.1	94*	0.1
O=C(NCCSCc1c(F)cccc1Cl)c1ccco1	-3	-5	80*	0.2	75*	0.3
CC(C)SC1=NC(C)(C)C=C(/C=C/c2c(Cl)cccc2Cl)N1	-1	-33	78*	0.2	70*	0.3
OCc1nc2ccccc2n1CC(O)Cn1ccc2ccccc21 (stereo not drawn)	-3	29	90*	0.1	84*	0.2
CN(C)S(=O)(=O)c1ccc(N2CCCC2)c(C(=O)NCc2ccc(Cl)cc2)c1	-2	2	27	0.7	17	0.8
Cc1cc(=O)c(C(=O)O)cn1Nc1ccc(Cl)cc1	-2	-4	12	0.9	-5	1.1
CCOC(=O)Nc1cccc(Cl)c1C	-3	0	9	0.9	-3	1
O=C(CC1CCCCC1)NCc1cn2ccsc2n1	-2	-11	37	0.6	53*	0.5
COc1ccc(/C=C2\SC(=O)N(CCNC(=O)Cn3cnnn3)C2=O)cc1	-5	-4	54*	0.5	70*	0.3
Cc1ccc(CNC(=O)c2ccccc2NC(=O)CSc2nnnn2C)cc1	-2	1	6	0.9	6	0.9
COc1cc(CC(=O)NCCc2ccc(S(N)(=O)=O)cc2)cc(OC)c1OC	-3	-11	-15	1.2	18	0.8
COc1cc(OC)cc(-c2nnc(SCC(=O)NCc3cccs3)o2)c1	-4	-3	89*	0.1	20	0.8
CCOCCCNC(=S)NNC(=O)CCn1nc(C)c(Br)c1C	-2	-5	34	0.7	-6	1.1
CC1=CC(C)C2(CO)COC(c3ccccc3O)C1C2C (stereo not drawn)	-4	7	90*	0.1	64*	0.4
Cc1ccc(Cl)cc1N1CCN(C(=O)c2cc3c(=O)n(C)c4ccccc4c3n2C)CC1	-7	86*	77*	0.2	98*	0
CCOC(=O)Cc1csc(NC(=O)c2csc3c2CCCC3)n1	-3	8	65*	0.4	75*	0.3
CC(C)(C)N1C(=O)c2ccc(C(=O)NCc3ccco3)cc2C1=O	-2	-28	23	0.8	47	0.5
Cc1onc(-c2c(Cl)cccc2Cl)c1C(=O)NCc1ccco1	-1	-5	89*	0.1	81*	0.2
CC(=O)Nc1ccc(S(=O)(=O)NCC(C)NS(=O)(=O)c2ccc(NC(C)=O)cc2)cc1 (stereo not drawn)	3	15	9	0.9	4	1
COc1ccc(Nc2nc3ccccc3n3nnnc23)cc1	-3	-1	3	1	15	0.9
Cc1ccc(-c2nnc(N3CCN(C(=O)CSc4ncn[nH]4)CC3)c3ccccc23)cc1	8	-16	70*	0.3	64*	0.4
O=C1CCCC(=O)C1=Cc1c[nH]c2ccccc12	-1	-6	8	0.9	15	0.8
COc1ccc(CCC(C)NCC2CCCCC2)cc1 (stereo not drawn)	-4	-19	.	.	.	.
O=C(c1ccco1)N1CCN(C(=O)c2cc3sccc3n2Cc2ccccc2)CC1	-1	6	20	0.8	89*	0.1
CCn1c(=O)n(CC)c2cc(S(=O)(=O)Nc3cc(C)cc(C)c3C#N)ccc21	2	-8	62*	0.4	80*	0.2
